Growth inhibition, inhibition and outcome data for 18 compounds are collected here from PubChem BioAssay.

A word on the inhibition: it is the change of the read-out against control, counted positive when it falls.

Values without a mark were called inactive. For part of these data: Measured potencies and affinities stand elsewhere. Active and inactive are the calls of the source. Unless noted, how the calls were made is not given here.

Assay [1] is described as follows: antimalarial activity against Dd2 strain (AID 2302;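 active means growth inhibition above 50% at the single 2 µM test dose, taken to imply half-maximal potency below 2 µM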;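 further: 0% = DMSO untreated growth and 100% = chloroquine plus artemisinin killed control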). Conditions: P. falciparum Dd2 in RBCs, LDH growth readout, 72 h; at 2 µM; stronger effect = higher value.
The nature of assay [2]: human hepatoma cell viability loss – ATP luminescence, cytotoxicity control for P. falciparum antimalarial project, primary screen (AID 2303;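 active means inhibition above 50%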;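 further: 0% = DMSO wells and 100% = digitonin-killed cells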). Conditions: HepG2 viability, 24-48 h, at 10 µM, stronger effect = higher value.
In assay [3] the target is L-lactate dehydrogenase (Plasmodium falciparum (isolate CDC / Honduras)) (UniProt Q27743). Kind of assay: PfLDH activity inhibition – cell lysate, 3D7 strain, counter-screen for P. falciparum growth inhibition project (AID 2304).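 Further: 0% = vehicle and 100% = reference inhibitor.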 The following applies: P. falciparum 3D7 crude extract, LDH APAD/NBT absorbance; at 2 µM; stronger effect = higher value. Background: A counterscreen serves to expose hits that act by an unwanted route or on another target.

Assay [4] in a line: inhibition of 3D7 malaria parasite growth – strain 3D7 (AID 2306).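 Further: 0% = DMSO wells and 100% = chloroquine plus artemisinin control wells.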 Conditions: P. falciparum 3D7 erythrocytic growth, LDH absorbance, 72 h; at 2 µM; stronger effect = higher value.
Assay [5] addresses Calcium-dependent protein kinase 1 (Plasmodium falciparum (isolate 3D7)) (UniProt P62344). Kind of assay: PfCDPK1 kinase inhibitors, biochemical, TCAMS library (AID 1159585; cut-off not given, nearly all actives have IC50 up to about 0.98 µM;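 further: inhibitors leave more ATP so luminescence rises with inhibition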). Conditions: recombinant PfCDPK1, Kinase-Glo ATP depletion luminescence. In general terms: In Kinase-Glo more light means more ATP remaining.
Assay [6] concerns the target Plasmodium falciparum protein kinase 6 (PK6, PF3D7_1337100) (UniProt Q8IDW1). Kind of assay: PfPK6 kinase inhibitors, biochemical, TCAMS library (AID 1159586). Conditions: recombinant PfPK6, Kinase-Glo ATP depletion luminescence.
Assay [7] concerns the target Protein kinase 7 (PK7), Plasmodium falciparum 3D7 (PF3D7_0213400) (UniProt Q7YTF7). Kind of assay: inhibition of Plasmodium PK7 catalytic activity – biochemical, TCAMS antimalarial set, Kinase-Glo luminescence (AID 1159587). The following applies: recombinant PfPK7, Kinase-Glo ATP depletion luminescence.
Assay [8] addresses Calcium-dependent protein kinase 4 (Plasmodium falciparum (isolate 3D7)) (UniProt Q8IBS5). Kind of assay: PfCDPK4 kinase inhibitors, biochemical, TCAMS library (AID 1159588; cut-off not given, nearly all actives have IC50 up to about 0.91 µM). The following applies: recombinant PfCDPK4, Kinase-Glo ATP depletion luminescence.

Plasmodium falciparum protein kinase 6 (PK6, PF3D7_1337100), sequence (Q8IDW1 1-305): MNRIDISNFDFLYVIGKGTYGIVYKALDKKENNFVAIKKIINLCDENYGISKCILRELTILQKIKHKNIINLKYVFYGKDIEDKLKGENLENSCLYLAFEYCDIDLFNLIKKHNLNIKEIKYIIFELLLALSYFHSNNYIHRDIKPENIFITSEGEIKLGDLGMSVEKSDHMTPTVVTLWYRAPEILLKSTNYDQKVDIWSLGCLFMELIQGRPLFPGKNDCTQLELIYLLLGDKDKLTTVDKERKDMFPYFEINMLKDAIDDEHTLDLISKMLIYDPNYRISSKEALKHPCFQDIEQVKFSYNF
Calcium-dependent protein kinase 4 (Plasmodium falciparum (isolate 3D7)), sequence (Q8IBS5 whole entry, looked up): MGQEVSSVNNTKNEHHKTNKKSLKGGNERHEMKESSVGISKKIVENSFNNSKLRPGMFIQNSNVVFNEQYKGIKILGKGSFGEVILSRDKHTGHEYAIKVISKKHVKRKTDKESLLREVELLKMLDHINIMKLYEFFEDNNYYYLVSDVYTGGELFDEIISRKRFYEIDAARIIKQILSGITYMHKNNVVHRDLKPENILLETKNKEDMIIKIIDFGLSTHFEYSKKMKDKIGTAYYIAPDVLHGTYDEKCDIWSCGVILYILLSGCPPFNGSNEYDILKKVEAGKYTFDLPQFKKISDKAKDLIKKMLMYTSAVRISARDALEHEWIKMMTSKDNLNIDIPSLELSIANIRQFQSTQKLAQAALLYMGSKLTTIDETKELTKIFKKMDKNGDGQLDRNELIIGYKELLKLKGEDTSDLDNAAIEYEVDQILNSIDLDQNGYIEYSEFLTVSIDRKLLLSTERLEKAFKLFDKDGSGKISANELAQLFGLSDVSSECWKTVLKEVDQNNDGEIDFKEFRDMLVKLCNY
Calcium-dependent protein kinase 1 (Plasmodium falciparum (isolate 3D7)), sequence (P62344 whole entry, looked up): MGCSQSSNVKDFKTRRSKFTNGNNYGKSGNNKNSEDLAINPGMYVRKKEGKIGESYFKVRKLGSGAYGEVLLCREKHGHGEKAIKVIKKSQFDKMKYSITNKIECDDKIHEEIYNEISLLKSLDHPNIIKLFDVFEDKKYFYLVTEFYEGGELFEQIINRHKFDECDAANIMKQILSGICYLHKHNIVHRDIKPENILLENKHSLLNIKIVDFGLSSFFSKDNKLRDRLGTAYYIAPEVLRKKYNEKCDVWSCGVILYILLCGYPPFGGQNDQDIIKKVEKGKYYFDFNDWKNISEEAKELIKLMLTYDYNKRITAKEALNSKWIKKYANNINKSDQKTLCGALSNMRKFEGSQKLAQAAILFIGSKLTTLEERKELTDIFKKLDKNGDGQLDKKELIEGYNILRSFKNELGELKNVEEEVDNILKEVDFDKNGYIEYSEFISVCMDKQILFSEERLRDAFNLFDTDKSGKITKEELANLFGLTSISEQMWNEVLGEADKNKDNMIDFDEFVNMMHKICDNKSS
L-lactate dehydrogenase (Plasmodium falciparum (isolate CDC / Honduras)), sequence (Q27743 whole entry, looked up): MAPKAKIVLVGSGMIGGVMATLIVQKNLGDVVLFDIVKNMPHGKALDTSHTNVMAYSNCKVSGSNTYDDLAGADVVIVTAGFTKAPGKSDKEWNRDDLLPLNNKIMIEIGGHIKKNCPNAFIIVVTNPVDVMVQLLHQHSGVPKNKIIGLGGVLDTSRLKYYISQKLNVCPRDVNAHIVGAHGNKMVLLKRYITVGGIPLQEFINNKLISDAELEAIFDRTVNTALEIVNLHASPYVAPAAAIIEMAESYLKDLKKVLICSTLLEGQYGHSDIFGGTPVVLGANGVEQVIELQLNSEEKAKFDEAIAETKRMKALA
Protein kinase 7 (PK7), Plasmodium falciparum 3D7 (PF3D7_0213400), sequence (Q7YTF7 1-343): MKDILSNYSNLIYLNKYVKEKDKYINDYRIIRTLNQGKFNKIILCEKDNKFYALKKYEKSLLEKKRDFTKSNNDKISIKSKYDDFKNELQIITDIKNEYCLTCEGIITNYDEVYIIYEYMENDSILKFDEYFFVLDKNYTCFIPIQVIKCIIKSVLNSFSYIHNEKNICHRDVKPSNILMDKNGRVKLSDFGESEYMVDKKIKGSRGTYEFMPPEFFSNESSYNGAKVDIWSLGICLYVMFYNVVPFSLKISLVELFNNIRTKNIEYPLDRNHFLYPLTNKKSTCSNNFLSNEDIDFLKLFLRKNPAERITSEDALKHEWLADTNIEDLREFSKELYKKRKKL

As to `Cc1ccc(Cn2ncc(N3CCNCC3)c(Cl)c2=O)cc1NC(=O)Nc1ccc(-c2ccccc2)cc1`, the growth inhibition is 30% in assay [1] and 90% (active) in assay [4]. In addition, the figures for the inhibition in assay [2] and in assay [3] were 56% (active) and 6%, respectively. Also, the result in assay [5], in assay [6], in assay [7] and in assay [8] was inactive.
Regarding `C#CCCC(=O)Nc1cccc(-c2cccc(-c3nc4c(C)cccc4[nH]3)c2)c1`, the figures for the growth inhibition in assay [1] and in assay [4] were 29% and 97% (active), respectively. In addition, the inhibition in assay [2] was 30%; in assay [3], -3%. Besides, the result in assay [5], in assay [6], in assay [7] and in assay [8] was inactive.
For `Cc1cc(N2Cc3ccccc3C2)nc(Nc2ccc(S(=O)(=O)N3CCOCC3)cc2)n1`, the growth inhibition in assay [1] is 85% (active); in assay [4] it was 101% (active). Further, the inhibition in assay [2] is 13%; in assay [3], 0%. Besides, the result in assay [5], in assay [6], in assay [7] and in assay [8] was inactive.
For `CN(C)CCn1cc(C(=O)c2cc(Cl)ccc2O)cc1-c1nc2ccccc2c(=O)[nH]1`, the growth inhibition is 87% (active) in assay [1] and 99% (active) in assay [4]. Moreover, the inhibition in assay [2] is 16%; in assay [3] it was -3%. In addition, the result in assay [5], in assay [6], in assay [7] and in assay [8] was inactive.
Regarding `Cc1ccc(-c2nnc(-c3ccc(C(=O)NC4CCN(Cc5ccc(C#N)cc5)CC4)cc3)o2)cc1Br`, the growth inhibition in assay [1] is 7%; in assay [4] it was 91% (active). Besides, the inhibition in assay [2] is 41%; in assay [3] it was -5%. Also, the result in assay [5], in assay [6], in assay [7] and in assay [8] was inactive.
As to `CNCc1cccc2[nH]c(-c3ccc(Cc4cc(Cl)ccc4OCC(C)C)o3)nc12`, the growth inhibition in assay [1] was 23%; in assay [4], 97% (active). Besides, the inhibition in assay [2] is 20%; in assay [3], 0%. Besides, the outcome in assay [5], in assay [6], in assay [7] and in assay [8] was inactive.
With `O=C(Cn1c(CCc2cccc(F)c2F)cc(=O)c2cccnc21)N(CCn1ccnc1)Cc1ccc(-c2ccc(C(F)(F)F)cc2)cc1`, the growth inhibition was 62% (active) in assay [1] and 99% (active) in assay [4]. The inhibition in assay [2] was 39%; in assay [3], 0%. The result in assay [5], in assay [6], in assay [7] and in assay [8] was inactive.
`CC1(C)N=C(N)N=C(N)C1c1ccc(Cl)c(Cl)c1` (centres undefined): the growth inhibition in assay [1] is 0%; in assay [4], 95% (active). Further, the inhibition in assay [2] is 47%; in assay [3], -6%. The result in assay [5], in assay [6], in assay [7] and in assay [8] was inactive.
Take `COc1ccccc1C1CCN(CCCCNC(=O)c2ccc(NC(=O)c3ccc(Cl)cc3)cc2)CC1`: the growth inhibition in assay [1] was 12%; in assay [4] it was 95% (active). Besides, the inhibition in assay [2] was 21%; in assay [3], 6%. Moreover, the outcome in assay [5], in assay [6], in assay [7] and in assay [8] was inactive.
Consider `COc1ccc(C=NNc2cc(C)nc3ccccc23)cc1OC`, for which the growth inhibition in assay [1] was 8%; in assay [4], 91% (active). Also, the inhibition was 19% in assay [2] and -1% in assay [3]. Further, the outcome in assay [5], in assay [6], in assay [7] and in assay [8] was inactive.
For `COc1cc2c(cc1S(=O)(=O)c1ccc(COc3ccc(C(F)(F)F)cc3)cc1)CNCC2`, the figures for the growth inhibition in assay [1] and in assay [4] were 89% (active) and 103% (active), respectively. Moreover, the inhibition in assay [2] was 32%; in assay [3], 5%. Besides, the result in assay [5], in assay [6], in assay [7] and in assay [8] was inactive.
On to `Cc1cc(N2CCOCC2)nc2ccc(NC(=O)c3cccc([N+](=O)[O-])c3)cc12`, for which the growth inhibition in assay [1] was 37%; in assay [4] it was 97% (active). Further, the inhibition in assay [2] and in assay [3] was 0% in each case. Besides, the outcome in assay [5], in assay [6], in assay [7] and in assay [8] was inactive.
With `CCCCCN1CCCC(NS(=O)(=O)c2ccc(C(=O)Nc3ccc(C(F)(F)F)cc3)cc2)C1` (centres undefined), the growth inhibition in assay [1] was 20%; in assay [4], 98% (active). In addition, the inhibition is 41% in assay [2] and 4% in assay [3]. Besides, the outcome in assay [5], in assay [6], in assay [7] and in assay [8] was inactive.
For `COc1ccc2nccc([C@@H](O)CN3CCC(NCc4cc5c(cc4F)SCC(=O)N5)CC3)c2n1`, the growth inhibition in assay [1] was 27%; in assay [4], 96% (active). Moreover, the figures for the inhibition in assay [2] and in assay [3] were 14% and 3%, respectively. Also, the outcome in assay [5], in assay [6], in assay [7] and in assay [8] was inactive.
With `CCOC(=O)c1ccc(NC(=O)N[C@@H](Cc2ccc(O)cc2)C(=O)NC2CCN(Cc3ccc4c(c3)OCO4)CC2)cc1`, the growth inhibition in assay [1] was 24%; in assay [4], 86% (active). Besides, the results for the inhibition in assay [2] and in assay [3] were -1% and 3%, respectively. Moreover, the outcome in assay [5], in assay [6], in assay [7] and in assay [8] was inactive.
As for `CC(C)(C)c1ccc(CNCC(C)(C)c2nc(-c3ccc(Cl)c(O)c3)c(-c3ccnc(N)n3)[nH]2)cc1`, the growth inhibition in assay [1] is 54% (active); in assay [4], 100% (active). In addition, the inhibition is 28% in assay [2] and -7% in assay [3]. Besides, the result in assay [5], in assay [6], in assay [7] and in assay [8] was inactive.
On to `Cc1cccc2[nH]c(-c3cccc(-c4cccc(CNCCc5ccncc5)c4)c3)nc12`, for which the growth inhibition was 99% (active) in assay [1] and 101% (active) in assay [4]. Moreover, the inhibition in assay [2] was 20%; in assay [3], -2%. The result in assay [5], in assay [6], in assay [7] and in assay [8] was inactive.
In the case of `OC(CNc1ccnc(Nc2cccc(CCN3CCOCC3)c2)n1)c1ccccc1` (centres undefined), the growth inhibition in assay [1] was 14%; in assay [4], 102% (active). Besides, the inhibition in assay [2] was 34%; in assay [3] it was -1%. In addition, the result in assay [5], in assay [6], in assay [7] and in assay [8] was inactive.
